Laboratory results: PubChem BioAssay AID2685 (National Center for Advancing Translational Sciences (NCATS), 2010)
Screen size: about 320,000 compounds; about 2,100 (0.66%) were called active. Roughly 53% stayed inconclusive and do not appear here. Calls come from the whole dose curve; as a rule, active = well fitted inhibition curve with a large enough effect in the signal ratio, with a control signal flat (not every such curve was filed as active); inconclusive = small, poorly fitted or top-dose-only effect, or effect the other way, or a change in a side signal; inactive = flat fitted curve, though single readings scatter; the % refers to the signal ratio. Many of the other results were omitted from the sample, so actives are more common in it than they were.

Test: qHTS Assay for Lipid Storage Modulators in Drosophila S3 Cells;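 for cell number change: cells counted by Cell Tracker Red CMTPX staining in the red channel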; for lipid storage change, negative = inhibition: % is set by controls: 0 for no effect and ±100 for the full control effect
Conditions: BODIPY lipid droplet fluorescence, 18-24 h, cells fed with added oleic acid; cell number change: measured here: cell count max response; series mostly up to 46.1 µM; lipid storage change, negative = inhibition: at the top concentration
Summary of the method: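 Drosophila S3 cells got compounds at several concentrations plus oleic acid (400 uM solution). Laser-scanning cytometry with 488 nm excitation read lipid droplets at 500-530 nm and cells at 575-640 nm. Percent activity was relative to 20 uM Triacsin C.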
Potency is the fitted concentration of half-maximal effect.

Row | SMILES | Potency | cell number change [%] | outcome | lipid storage change, negative = inhibition
1 | CCNC(=S)NS(=O)(=O)c1ccc(CC)cc1 |  | -7.16 |  | 6.51% (inactive)
2 | O=C1Cc2ccccc2C(=O)N1c1ccccc1 | 10.3 µM (active) | 9.57 |  | 
3 | O=C(CNc1ccc2ccccc2c1)N/N=C/c1ccc([N+](=O)[O-])o1 |  |  |  | 26.8% (inactive)
4 | Cc1cc(C)cc(OCC(=O)OCC(=O)NC2CCCCCCC2)c1 |  | -3.74 | inactive | 
5 | O=C(Nc1cccc(F)c1)NC1CCCCCCC1 | 14.6 µM (active) | 14.2 |  | 
6 | O=C(OCC(=O)N1CCOCC1)c1c(Cl)ccc(Cl)c1Cl |  |  | inactive | 
7 | Cc1ccc(C)c(S(=O)(=O)N2CCN(C(=O)c3cccn3C)CC2)c1 |  | -13.9 | inactive | 
8 | CCCCCCCCCCCCS[C@H]1CS(=O)(=O)C[C@@H]1O |  | -8.76 |  | -11.5% (inactive)
9 | O=C(COC(=O)c1c(Cl)cccc1Cl)NC1CCCCC1 |  |  |  | 3.06% (inactive)
10 | Cc1ccccc1-c1nc2sc3c(c2c(=O)o1)CCC3 |  | 4.59 |  | 2.37% (inactive)
11 | Cc1ccc(NC(=O)CSc2nnc(C3CC3)n2N)cc1S(=O)(=O)N1CCOCC1 |  | 12.4 |  | 8.03% (inactive)
12 | COc1ccc(CN2CCN(Cc3cccc(OC)c3)C(CCO)C2)cc1 (stereo unspecified) |  | 0.486 |  | 15.7% (inactive)
13 | CC(=O)c1cccc(NC(=O)c2ccc(OC3CSC3)cc2)c1 |  | 14.6 |  | -2.44% (inactive)
14 | NC1=NC(=O)C(CC(=O)c2ccc(Cl)cc2)S1 (stereo unspecified) |  | -1.82 |  | 3.54% (inactive)
15 | O=C(NC1(Cc2ccc(O)cc2)CCCCC1)c1ccccc1 | 5.17 µM (active) | -23.1 |  | 
16 | Nc1c(-c2ccc(Cl)cc2)cnn1-c1cccc(C(F)(F)F)c1 |  | 10.7 |  | 3.21% (inactive)
17 | OCCC1CN(Cc2cc3c(cc2Cl)OCO3)CCN1C1CCCCC1 (stereo unspecified) |  | 2.14 |  | 18% (inactive)
18 | O=C(c1ccccc1)N1CN2CN(C(=O)c3ccccc3)CC([N+](=O)[O-])(C2)C1 |  | 6.5 |  | 9.02% (inactive)
19 | COCCN(C(=O)CCC(=O)Nc1nccs1)C(C(=O)NC(C)(C)C)c1ccc(F)cc1 (stereo unspecified) |  | 9.66 |  | -2.68% (inactive)
20 | CC(CCc1ccccc1)NC(=O)CN1CCN(c2ccc(O)cc2)CC1 (stereo unspecified) |  | 0.962 |  | -11.9% (inactive)
21 | COc1cc(/C=N/n2c(-c3cc(C)[nH]n3)n[nH]c2=S)ccc1O |  | 4.27 |  | -10.3% (inactive)
22 | O=C(O)c1cccc2c1C(=O)N(c1ccccc1)C2 |  | -2.23 |  | 7.94% (inactive)
23 | CC(=O)Nc1ccc(S(=O)(=O)NC2CC2)cc1 |  | -7.3 |  | 11% (inactive)

Row | SMILES | Potency | cell number change [%] | outcome | lipid storage change, negative = inhibition
24 | O=S(=O)(NCc1ccccc1Cl)c1ccc(-n2cccn2)cc1 | 16.4 µM (active) | -0.567 |  | 
25 | CC(C)=C1C2CCC1C1C(=O)N(c3nc(-c4ccc(F)cc4)c(C)s3)C(=O)C21 (stereo unspecified) |  | -3.6 |  | -1.57% (inactive)
26 | Cc1ccc(S(=O)(=O)c2nc(-c3ccccc3Cl)oc2NCCCN2CCOCC2)cc1 |  |  | inactive | 
27 | CCCCC(CC)CNC(=O)C(Cc1ccccc1)NS(=O)(=O)c1ccc2c(c1)CCC(=O)N2 (stereo unspecified) |  | 9.41 |  | 0.0744% (inactive)
28 | CC1(C(=O)NC2CCCCCCC2)CCC(=O)N1Cc1ccco1 (stereo unspecified) |  | 2.23 |  | -0.266% (inactive)
29 | O=C(Nc1ccc(F)cc1)N1CCCCCC1 |  | 7.77 |  | 11.9% (inactive)
30 | COc1ccc(Br)cc1CSC(=N)N |  | 1.43 |  | 1.61% (inactive)
31 | Cc1ccc(Cn2c(CN3CCOCC3)nc3c2c(=O)n(C)c(=O)n3C)cc1 |  | 6.6 |  | 2.04% (inactive)
32 | COc1ccc(C(O)(C(=O)NNc2ccc(C)cc2)c2cccs2)cc1 (stereo unspecified) | 32.6 µM (active) | 10.5 |  | 
33 | O=C1CC(c2ccccc2)CN1S(=O)(=O)c1ccccc1 (stereo unspecified) | 20.6 µM (active) | -20.2 |  | 
34 | COc1ccc2cc3cc(C(=O)NCCN4CCN(c5ccccc5F)CC4)oc3nc2c1 |  | -11.8 |  | -20.3% (inactive)
35 | CCN1CCN(c2ccc([N+](=O)[O-])c(Sc3nc4ccccc4[nH]3)c2)CC1 |  | -7.24 |  | -3.58% (inactive)
36 | O=S(=O)(NC1CC1)c1ccc(S(=O)(=O)N2CCN3CCCC3C2)cc1 (stereo unspecified) |  | -22 |  | -25.1% (inactive)
37 | c1ccc(-c2cn(C[C@H]3CC[C@@H]([C@@H]4CC[C@H](Cn5cc(-c6ccccn6)nn5)O4)O3)nn2)nc1 |  | 28.2 |  | 7.69% (inactive)
38 | COc1ccccc1NC(=O)C(C/C=C(/C)Cl)C(C)=O (stereo unspecified) |  | 12.3 |  | 9.77% (inactive)
39 | O=C(Nn1cnc2ccccc2c1=O)c1ccccc1F |  | -5 |  | -8.71% (inactive)
40 | O=c1c(Cl)c(N2CCNCC2)cnn1C12CC3CC(CC(C3)C1)C2 |  | 5.13 |  | 1.07% (inactive)
41 | COc1ccc2c(c1)c(CC(=O)Nc1cccc(S(N)(=O)=O)c1)c(C)n2C(=O)c1ccc(Cl)cc1 |  | -13.5 |  | -1.43% (inactive)
42 | CCOc1ccc(N(CC(=O)NCCSCc2ccc(Cl)cc2)S(C)(=O)=O)cc1 | 9.2 µM (active) | -19.8 |  | 
43 | Cc1ccc(/C(O)=C2/C(=O)C(=O)N(CCN3CCOCC3)C2c2ccccn2)cc1 (stereo unspecified) | 29.1 µM (active) |  |  | 
44 | O=C(CCC1CCCN(C(=O)c2ccc3c(c2)OCO3)C1)N1CCN(c2ccccn2)CC1 (stereo unspecified) |  | -1.56 |  | 17.9% (inactive)
45 | O=C(c1ccccc1)N1CCN(C2CCCCC2)CC1 |  | 7.93 |  | 2.03% (inactive)
46 | COc1ccc(N=Nc2ccc3ccccc3c2)c(O)c1 | 4.11 µM (active) | -14.1 |  | 

Row | SMILES | Potency | cell number change [%] | outcome | lipid storage change, negative = inhibition
47 | Cc1cc(=O)[nH]c(SCC(=O)O)c1C#N |  | -1.88 |  | 18.1% (inactive)
48 | CCN(CC)c1ccc(C2NC(=O)NC(C)=C2C(=O)Nc2ccccc2)cc1 (stereo unspecified) | 1.64 µM (active) | -25.6 |  | 
49 | O=C(COC(=O)c1ccccn1)Nc1cccc(Cl)c1Cl |  | -0.814 |  | 10.9% (inactive)
50 | Cc1cc(Nc2ccccc2)nc(NCc2ccccc2)n1 | 8.2 µM (active) | -27.7 |  | 
51 | N#C/C(C(=O)Oc1ccccc1)=C1\C=Cc2ccccc2N1 |  | -1.92 |  | -11.1% (inactive)
52 | CC12CC(c3ccccc3O1)C(C(=O)NCc1ccccc1)C(=O)N2 (stereo unspecified) | 29.1 µM (active) | 13.7 |  | 
53 | COCCNC(=O)c1cccc2c1-c1ccccc1C2=O |  | -10.2 |  | -7.63% (inactive)
54 | O=C(Nc1cccc([N+](=O)[O-])c1)C(=O)N1CCCCC1 |  | -20.3 | inactive | 
55 | COc1ccc(NS(=O)(=O)c2cccc(C(=O)N3CCN(Cc4cc(OC)ccc4OC)CC3)c2)cc1 |  | 1.47 |  | -13.2% (inactive)
56 | CC(=O)C(=Nc1ccccc1Cl)NNc1ccc(Cl)cc1 | 23.1 µM (active) | -39.5 |  | 
57 | C/C=C/c1ccc(OCCn2nnc3ccccc32)c(OC)c1 |  | 1.4 |  | -26% (inactive)
58 | O=C(Cc1ccccc1)Nc1nnc(-c2cccc([N+](=O)[O-])c2)s1 |  | -4.06 |  | 2.31% (inactive)
59 | CC(=O)c1cccc(NC(=O)C2=CC(c3cccs3)=NS(=O)(=O)N2C)c1 |  |  | inactive | 
60 | COc1ccc(NS(=O)(=O)c2ccc(C)c(C(=O)O)c2)cc1 | 25.9 µM (active) | -20.6 |  | 
61 | S=c1[nH]nc(-c2cc(-c3ccccc3)n[nH]2)n1/N=C/C=C/c1ccccc1 |  | 5.92 |  | -0.135% (inactive)
62 | CC1=CC(C)(C)NC(=S)N1C(C)c1ccccc1 (stereo unspecified) |  | 20.7 |  | 9.59% (inactive)
63 | CC[n+]1c(S(=O)(=O)[O-])ccc2ccc(C)cc21 |  | 3.16 |  | 0.898% (inactive)
64 | O=S(=O)(Nc1cccc(-n2cnnn2)c1)c1ccccc1C(F)(F)F |  | -11 | inactive | 
65 | COc1ccc(C2CC(c3cccs3)=NN2C(=O)CCC(=O)O)cc1 (stereo unspecified) |  | -0.88 |  | 2.58% (inactive)
66 | Cc1cccc(N2CCN(C(=O)c3ccc(CNc4c(N5CCC(C)CC5)c(=O)c4=O)cc3)CC2)c1C |  | 1.91 |  | -0.571% (inactive)
67 | CCOC(=O)c1ccc(NC(=O)c2nc[nH]c2C(=O)N[C@@H](Cc2ccccc2)C(=O)OC(C)(C)C)cc1 | 18.4 µM (active) | -20.1 |  | 
68 | CC(NC(=O)C1CCCN1S(=O)(=O)c1ccccc1)c1ccccc1 (stereo unspecified) |  | 4.49 | inactive | 
69 | CSCCC(NC(=O)c1ccco1)C(=O)N(C)CC(=O)Nc1c(Cl)cccc1Cl (stereo unspecified) |  |  | inactive | 

Row | SMILES | Potency | cell number change [%] | outcome | lipid storage change, negative = inhibition
70 | O=C(Nc1cc(Cl)cc(Cl)c1)C1CCCC1 | 20.6 µM (active) | -3.7 |  | 
71 | C/C(=C\C(=S)Nc1ccccc1)Nc1ccccc1 |  | -10.3 |  | 0.0435% (inactive)
72 | CCOCCCNC(=O)Cn1cc2c(n1)CCCC2 |  | 13.2 |  | -2.58% (inactive)
73 | O=C(NCCN1C(=O)S/C(=C\c2ccc(Cl)c(Cl)c2)C1=O)C1COc2ccccc2O1 (stereo unspecified) |  |  | inactive | 
74 | CCC(=O)N1CCN(c2ccccc2NC(=O)c2ccc([N+](=O)[O-])o2)CC1 | 10.3 µM (active) | -1.26 |  | 
75 | CCOc1ccccc1C(=O)NN1C(=O)C2CCCCC2C1=O (stereo unspecified) |  | 2.53 |  | -3.41% (inactive)
76 | CCC(CC)C(=O)Nc1nnc(S(=O)(=O)N2CCCc3ccccc32)s1 |  | -8.08 |  | 20.3% (inactive)
77 | CC(C)(C)c1ccc(-n2ncc3c2CCCC3NC(=O)CCCn2cncn2)cc1 (stereo unspecified) |  | 14.9 |  | 8.93% (inactive)
78 | CC(=O)Nc1ccc(S(=O)(=O)N(C)CC(=O)OCC(=O)N2CCCCCC2)cc1 |  | -4.09 |  | -14.5% (inactive)
79 | CCCC(=O)Oc1c(S(=O)(=O)c2ccc(C)cc2)c(C)nn1C(C)(C)C |  | 23.9 |  | -0.57% (inactive)
80 | CCc1nnc(NC(=O)C2CCN(S(=O)(=O)Cc3ccccc3)CC2)s1 |  | -9.95 |  | -3.51% (inactive)
81 | Cc1ccc(OCC(=O)Nc2cccc(-c3nnc(-c4ccccc4)o3)c2)cc1 |  | 1.35 |  | -1.29% (inactive)
82 | O=C(COc1nsnc1N1CCOCC1)Nc1ccc(Cl)cc1 |  | -7.64 |  | -10.2% (inactive)
83 | COc1cccc(C(c2c(NC(=O)c3ccco3)sc(C)c2C)N2CCOCC2)c1 (stereo unspecified) | 20.6 µM (active) | -13.8 |  | 
84 | CCOc1cc(C(=O)N=c2sccn2C)ccc1OC(F)F | 11.6 µM (active) | -22.3 |  | 
85 | O=C(Nc1cccc(NC(=O)c2ccc(Br)o2)n1)c1ccc(Br)o1 |  | -4.87 |  | 17.3% (inactive)
86 | Cc1cc(Cl)c2oc(C(=O)N3CCN(C4CCS(=O)(=O)C4)CC3)c(C)c2c1 (stereo unspecified) |  | 16.7 | inactive | 
87 | CCn1cc([N+](=O)[O-])c(C(=O)N2CCCCCC2)n1 |  | 11.5 |  | 0.775% (inactive)
88 | CCOC(=O)C1=C(C)OC(N)=C(C#N)C1c1ccccc1 (stereo unspecified) |  | 2.6 |  | 8.87% [at 9.22 µM] (inactive)
89 | CCNC(=S)N1CCN(c2ccccn2)CC1 |  | 12.6 |  | 9.69% (inactive)
90 | Cc1noc(C)c1COc1ccc(C(=O)NNC(=O)c2ccccc2)cc1 |  | 2.9 |  | 12.6% (inactive)
91 | O=C1c2ccccc2CN1Cc1ccccc1 |  | 10.2 |  | 13.6% (inactive)
92 | CCC(=O)N1CCN(c2ccc(NC(=O)c3ccc4c(c3)OCCO4)cc2)CC1 |  | 25.3 | inactive | 
